{
  "source": "PubChem BioAssay (NCI)",
  "note": "The panel holds about 83,000 compounds, 20% with a hit somewhere; the sample as a whole holds those more often.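 Single-concentration screen, 48 h exposure, 96-well plates. Endpoint: percent growth. Below 10 = active.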 Active and inactive are the calls of the source.",
  "data": [
    {"test_system": "HCC-2998 colon", "experiment": "NCI-60 one-dose screen, 48 h (100 = growth as untreated, 0 = no growth, -100 = all killed)", "settings": "10 µM unless noted", "description": "Growth inhibition of the HCC-2998 human tumor cell line is measured as a screen for anti-cancer activity. Cells are grown in 96 well plates and exposed to the test compound for 48 hours. Compounds are tested at a single concentration, which is 10^-5 M for most compounds. The reported endpoint is percent growth (GI% or GIPRCNT), where numbers from 0 - 100% represent growth inhibition, and numbers from -100% - 0 represent cell death. For example, a value of 40 represents 60% growth inhibition. A value of 0 means no net growth occurred over the course of the experiment. A value of -40 indicates 40% of cells at the beginning of the experiment died by the end of the experiment. A value of -100 means all cells are dead at the end of the experiment.\nNCI-60 Human Tumor Cell Lines Screen was performed using the standard one-dose NCI protocol, which is described in more detail at https://dtp.cancer.gov/discovery_development/nci-60/default.htm.\nCompounds with GIPRCNT values below 10 were considered active. Activity score was based on GIPRCNT using the following formula: […]\nScore is 0 for GIPRCNT values of 100 or above, 50 for GIPRCNT values of 0, and 100 for GIPRCNT values of -100.", "values": [
      {"smiles": "O=C1/C(=C\\c2cn(-c3nc(N4CCOCC4)nc(N4CCOCC4)n3)c3ccccc23)c2ccccc2N1c1c(Cl)cccc1Cl", "growth": "75.5% (inactive)"},
      {"smiles": "O=C(N/N=C/c1coc2ccccc2c1=O)c1cc2oc(-c3ccccc3)cc2[nH]1", "growth": "98.8% (inactive)"},
      {"smiles": "COC(=O)C(N)CC(C)C", "note": "(stereo not given)", "growth": "111% (inactive)"},
      {"smiles": "Cc1nc2c(nnn2-c2ccccc2)c2nc(-c3ccc(Cl)cc3)oc(=O)c12", "growth": "111% (inactive)"},
      {"smiles": "CCCCN(CCC)CCCCCCCCCCN1CCCc2ccccc21", "growth": "98.3% (inactive)"},
      {"smiles": "O=P(OCCCl)(OCCCl)C(O)c1ccccc1Cl", "note": "(stereo not given)", "growth": "106% (inactive)"},
      {"smiles": "COC(=O)c1ccc2[nH]c(O)c(C(=Nc3ccc(N(C)C(=O)CN4CCN(C)CC4)cc3)c3cccc(OC)c3)c2c1", "growth": "20.3% (inactive)"},
      {"smiles": "Cc1ccc2c(O)c(O)cc(NC(C)CCCN)c2n1", "note": "(stereo not given)", "growth": "60.4% (inactive)"},
      {"smiles": "CCOC(=O)CCCCCCCCC(=O)OCC", "growth": "98.4% (inactive)"},
      {"smiles": "COc1ccc(OC)c(Cn2cc3c(c2)-c2oncc2CC3)c1", "growth": "66.6% (inactive)"},
      {"smiles": "CN1CCN(Cc2ccc(NC(=O)c3ccc(C#Cc4c(N)ncc5ccc(F)cc45)cc3)cc2C(F)(F)F)CC1", "growth": "-82.9% (active)"},
      {"smiles": "COc1ccc(C(=O)NCCNc2nccc(-c3c(-c4ccc(F)cc4)nc4sccn34)n2)cc1", "growth": "97% (inactive)"},
      {"smiles": "C=CCC(CCC(CC=C)C(=O)OCC)C(=O)OCC", "note": "(stereo not given)", "growth": "113% (inactive)"},
      {"smiles": "COc1cc(/C=C/C(=O)/C=C(/C=C/c2ccc(OC(C)=O)c(OC)c2)OB(F)F)ccc1OC(C)=O", "growth": "100% (inactive)"},
      {"smiles": "O=C(O)c1ccc(-c2nn(-c3ccc(C(=O)O)cc3)cc2CNc2ccc(Br)cc2)cc1", "growth": "102% (inactive)"},
      {"smiles": "Nc1nc2cc(O)ccc2n2cc3c(F)cccc3c12", "growth": "58.5% (inactive)"},
      {"smiles": "COc1cc(-c2cc3cnccc3c3nc(N)c4ccncc4c23)cc(OC)c1OC", "growth": "70.1% (inactive)"},
      {"smiles": "CCCCN(CCCC)CC(O)CN(CC)CC", "note": "(stereo not given)", "growth": "102% (inactive)"},
      {"smiles": "O=C1CSC(c2ccccc2Cl)N1c1nnc(-c2ccncc2)o1", "note": "(stereo not given)", "growth": "97.9% (inactive)"},
      {"smiles": "N/C(=N\\O)c1ccncc1", "growth": "95.8% (inactive)"},
      {"smiles": "COc1ccc(Oc2[nH]n(C3=Nc4ccccc4Sc4ccccc43)c(=O)c2C#N)cc1", "growth": "103% (inactive)"},
      {"smiles": "O=C(/C=C/c1ccc(Br)cc1)c1ccccc1", "growth": "99.4% (inactive)"},
      {"smiles": "CC(=O)c1nn(-c2ccc(C)cc2)cc1C(=O)c1cc2c(ccc3ccccc32)oc1=O", "growth": "103% (inactive)"},
      {"smiles": "CCOC(=O)C1CCCN1C(=O)C1(NC(C)=O)CCCC1", "note": "(stereo not given)", "growth": "108% (inactive)"},
      {"smiles": "COc1ccc(C(=O)N2N=C(c3ccc(Br)cc3)CC2c2cn(-c3ccccc3)nc2-c2ccccc2)cc1", "note": "(stereo not given)", "growth": "55.9% (inactive)"},
      {"smiles": "CC(=O)NCCN", "growth": "97.4% (inactive)"},
      {"smiles": "O=C(CN1CCN(c2cccc(Cl)c2)CC1)N1CCN(c2nnc(-c3ccc(Cl)cc3)c(-c3ccc(Cl)cc3)n2)CC1", "growth": "83.6% (inactive)"},
      {"smiles": "COc1ccc(C2=NN(C(=O)c3cc(-c4ccc(C)cc4)nc4ccccc34)C(c3cc(-c4ccccc4)nn3-c3ccccc3)C2)cc1", "note": "(stereo not given)", "growth": "102% (inactive)"},
      {"smiles": "O=C1/C(=N\\c2cc(=O)[nH]n2S(=O)(=O)c2ccccc2)Nc2ccccc21", "growth": "104% (inactive)"},
      {"smiles": "COc1ccc(/C=C2\\SC(=O)N(Cc3cc(=O)oc4ccc(OC)cc34)C2=O)cc1", "growth": "95.4% (inactive)"},
      {"smiles": "CCOC(=O)c1cc(C(=O)c2ccc(Br)cc2)n2cc(C)cc(C)c12", "growth": "102% (inactive)"},
      {"smiles": "Nc1nc2c(c3ncncc13)C(c1cccc(C(F)(F)F)c1)Cc1ncncc1-2", "note": "(stereo not given)", "growth": "64.3% (inactive)"},
      {"smiles": "CCS(=O)(=O)OCCO[C@H]1Cc2cc3ccc(=O)oc3cc2OC1(C)C", "growth": "109% (inactive)"},
      {"smiles": "O=C(OCC1CC2(Cl)C(Cl)=C(Cl)C1(Cl)C2(Cl)Cl)C1C(C(=O)OCC2CC3(Cl)C(Cl)=C(Cl)C2(Cl)C3(Cl)Cl)C2(Cl)C(Cl)=C(Cl)C1(Cl)C2(Cl)Cl", "note": "(stereo not given)", "growth": "102% (inactive)"},
      {"smiles": "CCOC1=C(Cl)C(=O)C(OCC)=C(Cl)C1=O", "growth": "91.2% (inactive)"},
      {"smiles": "CCC(C)CC(N)O", "note": "(stereo not given)", "growth": "112% (inactive)"},
      {"smiles": "CCCCCCCCC1OC1CCCCCCCC(=O)O", "note": "(stereo not given)", "growth": "107% (inactive)"},
      {"smiles": "CC/C(=N\\Nc1nc2ccccc2n1C)c1ccccn1", "growth": "32.3% (inactive)"},
      {"smiles": "CC(=O)O.[In]", "growth": "108% (inactive)"},
      {"smiles": "Oc1ccccc1/C=N/N=C/c1c(O)ccc2ccccc12", "growth": "91.2% (inactive)"}
    ]}
  ]
}
